The values below come from the supplement of paper PMC12067093, “Discovery and optimisation of a covalent ligand for TRIM25 and its application to targeted protein ubiquitination” (Chemical Science, 2025).

Of roughly 21,000 targets only a part is listed; those with the largest changes were picked by preference.

Compound in the experiment: Cc1cc(ccc1-c1ccccc1)C(=O)N1CCCN(CC1)C(=O)CCl [compound 10]
Put plainly: probe-labelled cysteine peptide fold change vs DMSO (competition) (log2 fold change); higher = less target engagement (more negative = stronger competition). The note with it: THP-1, incubation time: 4 h.
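Note: competitive profiling in live THP-1 cells: cysteine peptides tagged with an iodoacetamide desthiobiotin (IA-DTB) probe, intensity after compound treatment relative to DMSO-treated cells.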

UniProt Q9ULC4, sequence (Q9ULC4 whole entry, looked up): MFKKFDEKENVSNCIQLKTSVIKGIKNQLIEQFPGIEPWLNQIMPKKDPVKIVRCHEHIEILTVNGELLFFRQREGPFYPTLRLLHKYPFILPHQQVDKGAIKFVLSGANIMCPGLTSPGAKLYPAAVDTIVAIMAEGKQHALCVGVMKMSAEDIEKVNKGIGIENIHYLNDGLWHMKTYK
UniProt P49257, sequence (P49257 whole entry, looked up): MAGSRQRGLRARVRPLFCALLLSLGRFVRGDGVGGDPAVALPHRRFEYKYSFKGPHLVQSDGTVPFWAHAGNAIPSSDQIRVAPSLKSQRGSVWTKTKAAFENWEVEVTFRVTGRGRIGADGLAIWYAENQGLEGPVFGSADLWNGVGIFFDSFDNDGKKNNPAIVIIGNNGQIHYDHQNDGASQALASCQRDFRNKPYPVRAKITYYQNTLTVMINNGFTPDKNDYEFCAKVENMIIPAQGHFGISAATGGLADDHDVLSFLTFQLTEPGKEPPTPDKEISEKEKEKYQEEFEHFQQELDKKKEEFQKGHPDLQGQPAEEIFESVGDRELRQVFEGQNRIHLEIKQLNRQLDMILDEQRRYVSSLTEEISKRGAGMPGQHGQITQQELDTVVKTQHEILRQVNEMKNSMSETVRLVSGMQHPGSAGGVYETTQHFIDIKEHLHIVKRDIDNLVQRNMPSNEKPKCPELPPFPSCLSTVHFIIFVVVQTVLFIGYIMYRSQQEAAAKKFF
UniProt Q8N1G4, sequence (Q8N1G4 whole entry, looked up): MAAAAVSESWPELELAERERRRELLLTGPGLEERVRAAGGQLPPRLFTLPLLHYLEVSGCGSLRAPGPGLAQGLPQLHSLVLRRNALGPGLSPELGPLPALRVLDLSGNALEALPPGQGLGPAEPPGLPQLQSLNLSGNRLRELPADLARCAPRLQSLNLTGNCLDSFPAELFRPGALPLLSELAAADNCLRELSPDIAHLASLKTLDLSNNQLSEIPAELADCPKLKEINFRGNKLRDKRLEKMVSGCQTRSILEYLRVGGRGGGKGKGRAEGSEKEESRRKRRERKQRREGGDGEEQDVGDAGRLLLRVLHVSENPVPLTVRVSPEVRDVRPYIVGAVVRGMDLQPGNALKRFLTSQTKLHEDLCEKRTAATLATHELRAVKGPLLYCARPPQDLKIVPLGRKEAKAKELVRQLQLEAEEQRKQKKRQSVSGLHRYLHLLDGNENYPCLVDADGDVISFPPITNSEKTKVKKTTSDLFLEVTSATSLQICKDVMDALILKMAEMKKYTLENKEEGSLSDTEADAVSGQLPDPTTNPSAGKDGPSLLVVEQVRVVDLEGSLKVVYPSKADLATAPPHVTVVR
UniProt Q10469, sequence (Q10469 whole entry, looked up): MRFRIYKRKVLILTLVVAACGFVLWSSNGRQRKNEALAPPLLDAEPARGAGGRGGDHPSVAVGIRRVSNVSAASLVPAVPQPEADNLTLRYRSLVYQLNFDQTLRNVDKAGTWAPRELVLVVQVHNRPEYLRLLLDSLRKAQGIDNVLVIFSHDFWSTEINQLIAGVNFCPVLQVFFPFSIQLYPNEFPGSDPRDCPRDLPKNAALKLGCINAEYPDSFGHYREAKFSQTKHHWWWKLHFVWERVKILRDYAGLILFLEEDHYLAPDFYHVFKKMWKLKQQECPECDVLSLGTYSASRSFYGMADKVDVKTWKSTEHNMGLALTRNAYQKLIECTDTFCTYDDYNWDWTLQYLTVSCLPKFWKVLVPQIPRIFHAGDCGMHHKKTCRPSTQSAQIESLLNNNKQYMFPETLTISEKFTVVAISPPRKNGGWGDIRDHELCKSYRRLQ
UniProt Q9H0U3, sequence (Q9H0U3 whole entry, looked up): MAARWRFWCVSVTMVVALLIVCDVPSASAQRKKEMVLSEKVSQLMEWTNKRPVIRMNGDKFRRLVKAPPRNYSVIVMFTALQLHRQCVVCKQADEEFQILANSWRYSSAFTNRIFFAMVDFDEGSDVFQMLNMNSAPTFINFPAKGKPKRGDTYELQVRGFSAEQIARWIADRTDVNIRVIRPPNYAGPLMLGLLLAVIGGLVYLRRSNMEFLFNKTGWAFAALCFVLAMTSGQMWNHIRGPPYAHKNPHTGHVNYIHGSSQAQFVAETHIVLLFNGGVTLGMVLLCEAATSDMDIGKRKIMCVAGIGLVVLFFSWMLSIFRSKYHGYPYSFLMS
UniProt Q9HCC0, sequence (Q9HCC0 whole entry, looked up): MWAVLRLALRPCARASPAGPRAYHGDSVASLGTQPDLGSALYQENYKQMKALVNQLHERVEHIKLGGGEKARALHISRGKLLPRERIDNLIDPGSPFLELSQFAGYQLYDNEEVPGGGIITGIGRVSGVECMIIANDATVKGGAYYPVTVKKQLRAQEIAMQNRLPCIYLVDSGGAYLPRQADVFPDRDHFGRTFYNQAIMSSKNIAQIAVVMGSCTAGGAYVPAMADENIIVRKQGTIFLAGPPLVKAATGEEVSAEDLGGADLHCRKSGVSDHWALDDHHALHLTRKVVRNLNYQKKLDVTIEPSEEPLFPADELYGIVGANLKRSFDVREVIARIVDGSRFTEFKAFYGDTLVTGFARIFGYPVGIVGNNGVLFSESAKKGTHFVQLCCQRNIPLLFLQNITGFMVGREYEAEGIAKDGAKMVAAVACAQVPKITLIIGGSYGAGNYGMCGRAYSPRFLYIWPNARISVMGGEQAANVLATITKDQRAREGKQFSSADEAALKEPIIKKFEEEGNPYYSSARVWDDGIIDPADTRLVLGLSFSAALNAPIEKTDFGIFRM
UniProt Q9UBB5, sequence (Q9UBB5 whole entry, looked up): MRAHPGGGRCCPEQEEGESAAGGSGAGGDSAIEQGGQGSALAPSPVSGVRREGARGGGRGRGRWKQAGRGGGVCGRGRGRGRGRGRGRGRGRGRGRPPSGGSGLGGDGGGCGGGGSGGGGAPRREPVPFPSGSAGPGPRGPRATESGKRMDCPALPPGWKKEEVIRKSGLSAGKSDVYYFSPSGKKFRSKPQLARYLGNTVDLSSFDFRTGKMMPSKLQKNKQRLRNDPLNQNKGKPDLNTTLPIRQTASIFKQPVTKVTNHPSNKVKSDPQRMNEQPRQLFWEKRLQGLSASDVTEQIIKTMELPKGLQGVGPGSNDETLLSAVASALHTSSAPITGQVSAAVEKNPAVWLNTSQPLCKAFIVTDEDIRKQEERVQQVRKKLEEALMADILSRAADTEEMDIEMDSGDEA
UniProt Q14149, sequence (Q14149 whole entry, looked up): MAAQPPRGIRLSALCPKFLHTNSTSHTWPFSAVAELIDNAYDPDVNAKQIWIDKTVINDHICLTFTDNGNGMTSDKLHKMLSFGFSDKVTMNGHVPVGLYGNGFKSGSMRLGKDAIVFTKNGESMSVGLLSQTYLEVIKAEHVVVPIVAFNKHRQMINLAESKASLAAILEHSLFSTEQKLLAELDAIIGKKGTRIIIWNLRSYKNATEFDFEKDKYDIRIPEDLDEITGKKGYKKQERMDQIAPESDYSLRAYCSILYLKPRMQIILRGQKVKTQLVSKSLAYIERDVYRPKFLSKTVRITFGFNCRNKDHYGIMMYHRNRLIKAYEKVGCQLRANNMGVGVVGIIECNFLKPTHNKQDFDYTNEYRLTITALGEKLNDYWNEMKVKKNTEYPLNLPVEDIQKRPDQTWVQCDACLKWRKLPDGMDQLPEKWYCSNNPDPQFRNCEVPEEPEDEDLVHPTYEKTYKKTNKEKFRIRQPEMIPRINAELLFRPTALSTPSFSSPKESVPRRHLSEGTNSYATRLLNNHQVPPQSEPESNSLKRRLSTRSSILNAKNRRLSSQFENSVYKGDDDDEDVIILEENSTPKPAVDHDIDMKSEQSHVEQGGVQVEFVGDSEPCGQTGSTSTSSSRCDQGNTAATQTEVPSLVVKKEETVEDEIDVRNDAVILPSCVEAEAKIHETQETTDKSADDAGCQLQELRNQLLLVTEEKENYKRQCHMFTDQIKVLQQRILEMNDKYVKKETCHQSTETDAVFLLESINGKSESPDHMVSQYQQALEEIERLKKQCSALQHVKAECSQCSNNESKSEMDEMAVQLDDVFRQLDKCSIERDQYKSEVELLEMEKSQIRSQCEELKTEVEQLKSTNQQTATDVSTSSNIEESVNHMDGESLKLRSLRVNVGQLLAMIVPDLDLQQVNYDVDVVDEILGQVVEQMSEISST
UniProt Q86YT6, sequence (Q86YT6 whole entry, looked up): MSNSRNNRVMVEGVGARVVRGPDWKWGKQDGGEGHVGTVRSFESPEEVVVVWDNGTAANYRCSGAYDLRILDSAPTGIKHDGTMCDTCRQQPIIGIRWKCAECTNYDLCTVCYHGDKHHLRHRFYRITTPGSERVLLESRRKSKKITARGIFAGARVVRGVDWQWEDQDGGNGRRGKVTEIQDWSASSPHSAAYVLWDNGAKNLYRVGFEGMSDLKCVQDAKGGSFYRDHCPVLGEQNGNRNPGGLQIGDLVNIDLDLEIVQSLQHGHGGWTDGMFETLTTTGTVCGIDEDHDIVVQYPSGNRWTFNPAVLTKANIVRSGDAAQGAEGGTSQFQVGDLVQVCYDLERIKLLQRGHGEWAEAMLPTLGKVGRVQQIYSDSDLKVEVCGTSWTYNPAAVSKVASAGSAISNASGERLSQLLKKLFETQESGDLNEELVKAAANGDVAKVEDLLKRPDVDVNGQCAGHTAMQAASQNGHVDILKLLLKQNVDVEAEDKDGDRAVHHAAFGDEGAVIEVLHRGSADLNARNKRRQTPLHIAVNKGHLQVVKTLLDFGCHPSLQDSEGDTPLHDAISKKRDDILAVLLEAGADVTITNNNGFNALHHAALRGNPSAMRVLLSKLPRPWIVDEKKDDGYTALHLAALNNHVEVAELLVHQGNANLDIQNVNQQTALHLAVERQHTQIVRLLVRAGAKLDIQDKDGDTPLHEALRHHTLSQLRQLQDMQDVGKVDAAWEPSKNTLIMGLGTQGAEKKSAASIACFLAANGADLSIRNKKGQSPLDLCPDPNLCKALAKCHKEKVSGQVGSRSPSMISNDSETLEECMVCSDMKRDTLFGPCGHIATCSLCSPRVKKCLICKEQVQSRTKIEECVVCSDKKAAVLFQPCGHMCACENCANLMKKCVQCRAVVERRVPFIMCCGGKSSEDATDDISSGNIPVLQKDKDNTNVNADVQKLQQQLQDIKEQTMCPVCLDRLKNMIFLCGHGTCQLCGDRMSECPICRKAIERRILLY

On to “MBD2_Q9UBB5_111_GRPPSGGSGLGGDGGGCGGGGSGGGGAPR (UniProt Q9UBB5)”, for which the “probe-labelled cysteine peptide fold change” value (10 µM) is -0.142 and the “probe-labelled cysteine peptide fold change” value (50 µM) is -1.1.

With “MCCC2_Q9HCC0_267_AATGEEVSAEDLGGADLHCR (UniProt Q9HCC0)”, the “probe-labelled cysteine peptide fold change” value by setting is: (10 µM) -0.421; (50 µM) -1.1.

Consider “MCTS1_Q9ULC4_144_QHALCVGVMK (UniProt Q9ULC4)”, for which the “probe-labelled cysteine peptide fold change” value (10 µM) turned out to be 0.104 and the “probe-labelled cysteine peptide fold change” value (50 µM) was -0.154.

As to “MRPL35_Q9NZE8_150_EFVFCNK (UniProt Q9NZE8)”, the “probe-labelled cysteine peptide fold change” value is, setting by setting: (10 µM) -0.362; (50 µM) -0.257.

For the target MAGT1_Q9H0U3_87_QCVVCK (UniProt Q9H0U3), the “probe-labelled cysteine peptide fold change” value (10 µM) was -0.137 and the “probe-labelled cysteine peptide fold change” value (50 µM) stood at 0.464.

Consider “LRR1_Q96L50_5_LHCEVEVISR (UniProt Q96L50)”, for which the “probe-labelled cysteine peptide fold change” value is, setting by setting: (10 µM) -0.12; (50 µM) 0.0535.

With “MGAT2_Q10469_386_KTCRPSTQSAQIESLLNNNK (UniProt Q10469)”, the “probe-labelled cysteine peptide fold change” value is, setting by setting: (10 µM) -0.194; (50 µM) -0.657.

In the case of “MYCBP2_O75592_4318_QVFKEEEEAIKVDLHEGCGR (UniProt O75592)”, the “probe-labelled cysteine peptide fold change” value was -0.166 (10 µM) and -0.439 (50 µM).

As to “MED13_Q9UHV7_681_NQCLSAIASDAEQEPK (UniProt Q9UHV7)”, the “probe-labelled cysteine peptide fold change” value was 0.327 (10 µM) and 0.0925 (50 µM).

“MYH9_P35579_671_CIIPNHEKK (UniProt P35579)”: the “probe-labelled cysteine peptide fold change” value is, setting by setting: (10 µM) -0.188; (50 µM) -1.18.

Turning to “MIB1_Q86YT6_103_CAECTNYDLCTVCYHGDK (UniProt Q86YT6)”, the “probe-labelled cysteine peptide fold change” value (10 µM) stood at 0.0824 and the “probe-labelled cysteine peptide fold change” value (50 µM) is -0.0966.

In the case of “LRRC47_Q8N1G4_367_LHEDLCEK (UniProt Q8N1G4)”, the “probe-labelled cysteine peptide fold change” value runs as follows: (10 µM) -0.211; (50 µM) -0.0285.

Consider “MORC3_Q14149_15_LSALCPK (UniProt Q14149)”, for which the “probe-labelled cysteine peptide fold change” value (10 µM) is -0.27 and the “probe-labelled cysteine peptide fold change” value (50 µM) was -1.37.

As to “MDN1_Q9NU22_3195_ELLCQLLTSLHHFVGEGESK (UniProt Q9NU22)”, the “probe-labelled cysteine peptide fold change” value (10 µM) was -0.696 and the “probe-labelled cysteine peptide fold change” value (50 µM) was -1.2.

For “LMAN1_P49257_230_NDYEFCAK (UniProt P49257)”, the “probe-labelled cysteine peptide fold change” value is, setting by setting: (10 µM) 0.239; (50 µM) 0.703.
